Common to all, as to test: qHTS profiling for inhibitors of Plasmodium falciparum proliferation (AID 504749); note: nearly all actives have a fitted effect of over 60% in size
Conditions in all cases: P. falciparum in erythrocytes, SYBR Green DNA, 72 h; series mostly up to 28.7 µM
A general note: In qHTS, concentration-response curves come from the screen itself.

The test system of one test is CP335. In short, it runs like this:
(§1)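 Fluorescence of SYBR Green-bound parasite DNA, read at 485/535 nm, served as the growth measure. Infected erythrocytes were cultured with compound 72 h; artemisinin (0.29 uM) and DMSO wells defined the normalization range.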

For the next test, the system named is DFO2036. In short, it runs like this:
as §1

The test system of the next test is DIV14. An outline of the steps:
as §1

For the next test, the system named is DIV17. An outline of the steps:
as §1

Another test concerns Dd2. An outline of the steps: as §1
For another test, the system named is ECU. In short, it runs like this:
as §1

For another test, the system named is FAB9. An outline of the steps: as §1
For another test, the system named is GB4. In short, it runs like this: as §1
The next test deals with HB3. In short, it runs like this:
as §1

For a further test, the system named is DIV30. In short, it runs like this: as §1

Records with an inconclusive call do not appear. Calls of active or inactive are those of the source. Calls come from the whole dose curve; as a rule, active = well fitted inhibition curve with a large enough effect; inconclusive = small, poorly fitted or top-dose-only effect; inactive = flat fitted curve, though single readings scatter.
Potency is the fitted concentration of half-maximal effect.

Regarding `CCOC(=O)c1c[nH]c2cc(OCC(C)C)c(OCC(C)C)cc2c1=O`, the Potency with CP335 is 0.0675 µM (active); in the test on DFO2036, 0.1 µM (active); in the test with DIV14, 0.151 µM (active); in the test with DIV17, 0.338 µM (active); in the test on Dd2, 0.141 µM (active); in the test with ECU, 0.0891 µM (active). Further, the Potency is 0.1 µM (active) in the test on FAB9, 0.0601 µM (active) in the test on GB4 and 0.178 µM (active) in the test with HB3.

For `CC(=O)Nc1c(I)c(C(=O)O)c(I)c(N(C)C(C)=O)c1I`, the Potency result with CP335, with DFO2036, with DIV14, in the test on DIV17, with DIV30 and in the test with Dd2 was “inactive” throughout. Further, the Potency entry in the test on FAB9, with GB4 and in the test with HB3 was “inactive” each time.

For `CSCCC(N)C(=O)O` (stereo not given), the Potency result in the test with CP335, with DFO2036, with DIV14, with DIV17, with Dd2 and in the test with ECU was “inactive” each time. Besides, the Potency entry in the test on FAB9 and with HB3 was “inactive” throughout.

On to `CCN(CC)CCCC(C)Nc1cc(/C=C/c2ccccc2Cl)nc2cc(Cl)ccc12` (stereo not given), for which the Potency in the test with CP335 is 2.69 µM (active); in the test on DFO2036, 1 µM (active); in the test with DIV14, 4.26 µM (active); with DIV17 it was 4.26 µM (active); in the test with DIV30 it was 1.69 µM (active); with Dd2, 2.24 µM (active). In addition, the figures for the Potency in the test with ECU, in the test with GB4 and in the test on HB3 were 2.51 µM (active), 4.78 µM (active) and 2 µM (active), respectively.

As to `O=C1c2ccccc2CN2C(=O)c3ccccc3CN12`, the Potency result with CP335, with DFO2036, in the test with DIV14, in the test with DIV30, with Dd2 and in the test with FAB9 was “inactive” throughout. The Potency entry with GB4 and in the test with HB3 was “inactive” each time.

For `CCCCC/C=C\C/C=C\C/C=C\CCCCC(=O)O`, the Potency result in the test on CP335, in the test on DFO2036, with DIV14, in the test with DIV17, in the test with DIV30 and in the test with Dd2 was “inactive” throughout. Moreover, the Potency entry with ECU, in the test on FAB9 and with HB3 was “inactive” each time.

In the case of `C(=C\c1ccncc1)/c1ccccc1`, the Potency result in the test on CP335, in the test with DFO2036, with DIV14, in the test with DIV17, with DIV30 and in the test with Dd2 was “inactive” each time. Moreover, the Potency entry with FAB9 and in the test with GB4 was “inactive” in each case.

As for `CC(C)OC(=O)Nc1ccc2nc(-c3cscn3)[nH]c2c1`, the Potency result with CP335, in the test on DFO2036, in the test with DIV14, in the test with DIV30, in the test on Dd2 and in the test on ECU was “inactive” in each case. The Potency result in the test on FAB9, in the test on GB4 and in the test with HB3 was “inactive” each time.

Regarding `O=P(O)(O)OC[C@H]1O[C@](O)(COP(=O)(O)O)[C@@H](O)[C@@H]1O`, the Potency result with CP335, in the test on DFO2036, with DIV14, with DIV17, with DIV30 and in the test with Dd2 was “inactive” throughout. Also, the Potency result with ECU, with FAB9, in the test with GB4 and in the test with HB3 was “inactive” each time.

For the compound `CC[C@H]1OC(=O)[C@H](C)[C@@H](O[C@H]2C[C@@](C)(OC)[C@@H](O)[C@H](C)O2)C(C)[C@@H](O[C@@H]2O[C@H](C)C[C@H](N(C)C)[C@@H]2O)[C@](C)(OC)C[C@@H](C)C(=O)[C@H](C)[C@@H](O)[C@]1(C)O` (stereo not given in full), the Potency with CP335 is 6.75 µM (active). The Potency entry in the test with DFO2036, with DIV14, with DIV17, with DIV30 and in the test on ECU was “inactive” each time.

With `COc1ccc2c(c1)OC(C)(C)C(c1ccccc1)C2c1ccc(OCCN2CCCC2)cc1` (stereo not given), the Potency in the test with CP335 is 3.79 µM (active); in the test with DFO2036, 4.47 µM (active); in the test on DIV14 it was 6.75 µM (active); in the test with DIV17 it was 7.57 µM (active); in the test with DIV30 it was 12 µM (active); in the test with Dd2, 3.98 µM (active). Further, the figures for the Potency in the test on ECU, with GB4 and in the test on HB3 were 8.91 µM (active), 4.78 µM (active) and 7.94 µM (active), respectively.

Take `CN1CCc2c(c3ccccc3n2Cc2ccccc2)C1`: the Potency entry in the test on DFO2036, in the test on DIV30, with ECU, in the test with FAB9 and with HB3 was “inactive” throughout.

For `N#Cc1ccc2c(c1)N(CCCN1CCC(O)CC1)c1ccccc1S2`, the values for the Potency in the test on DIV14, with DIV17 and in the test on Dd2 were 8.49 µM (active), 9.53 µM (active) and 5.01 µM (active), respectively. Moreover, the Potency result in the test on ECU, in the test with FAB9 and in the test on HB3 was “inactive” throughout.

Take `COc1ccc2c(=O)c(C)c(-c3ccccc3)oc2c1CN(C)C`: the Potency entry in the test with DIV30, with ECU, in the test on FAB9, with GB4 and in the test on HB3 was “inactive” throughout.

Turning to `CC(=O)Nc1ccc(NC(=S)NC(=O)c2ccc(C(C)(C)C)cc2)cc1`, the Potency entry with DFO2036, with DIV17, in the test with DIV30, with ECU, in the test on FAB9 and in the test with GB4 was “inactive” each time. Moreover, the Potency result in the test with HB3 was “inactive”.

Turning to `CCC(O)c1ccccc1` (stereo not given), the Potency entry in the test on DFO2036, in the test on DIV14, in the test on DIV17, in the test on DIV30, with Dd2 and in the test on ECU was “inactive” throughout. The Potency result in the test on FAB9, in the test on GB4 and in the test with HB3 was “inactive” throughout.

For the compound `CCN(CC)CCC(=O)N1c2ccccc2Sc2ccc(Cl)cc21`, the figures for the Potency in the test with DIV14, in the test with DIV17 and with Dd2 were 5.36 µM (active), 8.49 µM (active) and 5.62 µM (active), respectively.

As for `CCOC(=O)Cc1ccc(-c2ccccc2)cc1`, the Potency entry in the test with DIV14, with DIV17, with Dd2, with ECU, with FAB9 and in the test with GB4 was “inactive” throughout. For the same compound, the Potency entry with HB3 is “inactive”.

Take `O=C(OC1C[C@@H]2CC3C[C@H](C1)N2CC3=O)c1c[nH]c2ccccc12` (stereo not given in full): the Potency result in the test with DFO2036, with Dd2, with FAB9 and in the test with HB3 was “inactive” each time. Further, the Potency in the test on DIV14 and with DIV17 was 7.57 µM (active) throughout.

Turning to `O=C(O[C@H]1CN2CCC1CC2)N1CCc2ccccc2[C@@H]1c1ccccc1`, the Potency result with DFO2036, in the test on FAB9 and with HB3 was “inactive” in each case. The Potency with DIV14 is 3.79 µM (active); with DIV17, 4.26 µM (active); in the test on Dd2, 4.47 µM (active).

For the compound `CC1CCC(NC(=O)N(CCCl)N=O)CC1` (stereo not given), the Potency result in the test with DFO2036, in the test on DIV17, with DIV30, in the test on ECU, with FAB9 and in the test on HB3 was “inactive” each time.

Take `CCCOc1cc(N)ccc1C(=O)OCCN(CC)CC`: the Potency result in the test on DFO2036, with DIV14, in the test on DIV17, in the test with Dd2, with ECU and in the test on FAB9 was “inactive” throughout. Besides, the Potency entry in the test on GB4 and in the test on HB3 was “inactive” each time.

In the case of `O=C(c1cc2ccccc2o1)N1CCN(Cc2ccccc2)CC1`, the Potency result in the test with DIV30, with Dd2, with FAB9 and in the test with HB3 was “inactive” throughout.

Regarding `CCN(CC)CCC(=O)N1c2ccccc2Sc2ccc(C(F)(F)F)cc21`, the Potency entry in the test on DFO2036, in the test on ECU, in the test on FAB9 and in the test on HB3 was “inactive” throughout. For the same compound, the Potency in the test with DIV14 was 6.75 µM (active).

As to `CCOc1cc(-c2nccc3cc(OC)c(OC)cc23)cc(OCC)c1OCC`, the Potency with ECU was 11.2 µM (active).

Regarding `O=C1[O][Bi][O]c2ccccc21`, the Potency entry with DFO2036, with DIV14, with DIV17, with DIV30, with Dd2 and with ECU was “inactive” throughout. Also, the Potency entry with FAB9, in the test with GB4 and in the test on HB3 was “inactive” each time.

As for `CN1CCCC(CN2c3ccccc3Sc3ccccc32)C1` (stereo not given), the Potency in the test with DIV14 is 8.49 µM (active); in the test on DIV17, 8.49 µM (active); with Dd2, 4.47 µM (active). The Potency entry with FAB9 and in the test with HB3 was “inactive” in each case.

For `O=c1n(CC2CO2)c(=O)n(CC2CO2)c(=O)n1CC1CO1` (stereo not given), the Potency entry with DIV30, in the test on ECU, in the test with FAB9 and with HB3 was “inactive” in each case.

As for `CSc1nc2cc(Oc3cccc(Cl)c3Cl)c(Cl)cc2[nH]1`, the Potency was 8.91 µM (active) in the test on DFO2036; 9.53 µM (active) with DIV14; 10.7 µM (active) in the test with DIV30; 14.1 µM (active) in the test on Dd2; 6.31 µM (active) in the test on ECU; 12 µM (active) in the test with GB4. The Potency with HB3 is 8.91 µM (active).

Regarding `CCCc1nc(C(C)(C)O)c(C(=O)OCc2oc(=O)oc2C)n1Cc1ccc(-c2ccccc2-c2nn[nH]n2)cc1`, the Potency result in the test on DFO2036, in the test on DIV14, with DIV30, in the test with Dd2, with ECU and in the test with FAB9 was “inactive” throughout. Also, the Potency entry with GB4 and in the test on HB3 was “inactive” in each case.

For the origin of these results see PubChem BioAssay (NCATS).
